Only some compounds are listed: those with a hit (about 9.2% of all), similar ones and a draw of the others.
Rab9 prom act = activates the Rab9 promoter; Huh7 Rab9 promoter-luciferase reporter, luminescence, 24 h; Potency, µM (titrated, usually from 9.22 µM), hits mostly activators; hit rate 2.8% among 320,000; AID 485297; note: nearly all actives have a fitted effect of over 60% in size
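Rab9 promoter-driven luciferase in stably transfected Huh7 cells; 1500 cells/well rested 2 h, exposed to compound in DMSO for 24 h at 37 °C, 5% CO2. Luminescence read 10 min after adding luciferase reagent at ambient temperature.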
NPC1 promoter act = activators of NPC1 promoter; Huh7 NPC1 promoter luciferase reporter, 24 h; Potency, µM (series often up to 9.22 µM), hits mostly activators; hit rate 2.4% among 320,000; AID 485313; note: nearly all actives have a fitted effect of over 60% in size
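Huh7 reporter cells (NPC1 promoter driving luciferase) are dosed with compound for 24 h at 37 °C, 5% CO2; luciferase detection reagent is then added and luminescence measured after 10 min at ambient temperature.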
ELG1 DNA repair = ELG1-dependent DNA repair inhibition | HEK293T ELG1-luciferase reporter, luminescence, 16 h; DNA damage induced by 5-fluorouridine | Potency, µM (titrated, usually from 46.1 µM), most hits filed as inhibitors | hit rate 2.3% among 330,000 | AID 504467; note: nearly all actives have a fitted effect of over 55% in size
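Cells (2,000 per well) received 5-fluorouridine plus test compound or DMSO and were incubated 16 hr at 37 °C, 5% CO2. Luciferase activity was read by luminescence 30 min after ONE-Glo addition; signal suppression marked inhibition of damage-induced ELG1 function.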
SMN2 splice enh = SMN2 splice variant enhancement; HEK293 SMN2-luciferase splicing reporter, luminescence, 30-36 h; AID 1458; Potency, µM (doses to about 46.1 µM), hits mostly activators; hit rate 2.8% among 210,000; note: nearly all actives have a fitted effect of over 55% in size
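qHTS luciferase splicing reporter: luminescence rises when SMN2 exon 7 is included in transfected HEK293 cells. Compound exposure lasted 30-36 h at 37C, with 4.5 mM final sodium butyrate as control, followed by a ONE-Glo read.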
ELG1 genotoxic = genotoxicity induction in ELG1-luciferase HEK293T cells; Potency, µM (highest dose often 46 µM), hits mostly activators; HEK293T ELG1-luciferase reporter, luminescence, 16 h; hit rate 1.3% among 330,000; note: nearly all actives have a fitted effect of over 60% in size
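16 hr compound incubation (37 °C, 5% CO2) of HEK293T cells carrying luciferase-tagged ELG1; luciferase then measured by ONE-Glo luminescence after 30 min at RT.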
FLuc counter = firefly luciferase modulation, counter-screen for miR-21 project. P08659. purified FLuc, Km substrates, luminescence inhibition. Potency, µM (doses to about 57.5 µM), usual class: inhibitors. hit rate 6.9% among 360,000. AID 588342; note: nearly all actives have a fitted effect of over 55% in size
Target sequence (P08659 whole entry, looked up): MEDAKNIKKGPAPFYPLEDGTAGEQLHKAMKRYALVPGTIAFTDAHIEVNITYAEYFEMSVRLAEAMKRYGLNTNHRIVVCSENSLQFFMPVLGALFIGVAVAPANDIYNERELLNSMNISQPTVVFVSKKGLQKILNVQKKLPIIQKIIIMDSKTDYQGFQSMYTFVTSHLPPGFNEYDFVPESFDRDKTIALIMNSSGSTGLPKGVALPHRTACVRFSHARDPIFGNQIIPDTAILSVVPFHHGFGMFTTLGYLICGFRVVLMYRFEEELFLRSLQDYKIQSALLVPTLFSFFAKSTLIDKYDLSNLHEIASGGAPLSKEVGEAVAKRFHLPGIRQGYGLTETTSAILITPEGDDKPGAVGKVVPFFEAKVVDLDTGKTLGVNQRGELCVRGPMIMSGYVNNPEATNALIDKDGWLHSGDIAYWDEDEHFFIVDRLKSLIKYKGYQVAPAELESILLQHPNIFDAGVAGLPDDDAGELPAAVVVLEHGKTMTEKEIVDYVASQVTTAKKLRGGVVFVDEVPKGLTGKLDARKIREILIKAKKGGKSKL
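Purified P. pyralis luciferase (10nM final) with 10uM D-luciferin and 10uM ATP (Km levels) in 50mM Tris acetate pH 7.5, 10mM Mg acetate, 0.01% Tween-20, 0.05% BSA; qHTS 6-point titration, ~60 µM downward; luminescence read.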
Hits are given with their value; [ ] = remark or other dose. Calls come from the whole dose curve; as a rule, active = well fitted curve in the direction sought with a large enough effect; inconclusive = small, poorly fitted or top-dose-only effect, or another doubt; inactive = no such curve, though single readings can be large; an effect the other way counts as inactive or inconclusive.

How did CCCCC(=O)N1CCN(c2nc3ccc(Br)cc3s2)CC1 do in these assays?
Rab9 prom act: inactive; NPC1 promoter act: inactive; ELG1 DNA repair: inconclusive; ELG1 genotoxic: inactive; FLuc counter: inconclusive

Results for CNC(=O)c1nc(C)c(C2(C)CC(c3ccccc3)=NO2)s1 (stereo unspecified) ?
Rab9 prom act: inactive; NPC1 promoter act: inactive; ELG1 DNA repair: inactive; ELG1 genotoxic: inactive; FLuc counter: inactive

How did COc1cccc(-c2nc(CS(=O)(=O)CC(=O)Nc3cc(F)ccc3F)c(C)o2)c1 do in these assays?
Rab9 prom act: inactive; NPC1 promoter act: inactive; ELG1 DNA repair: 18.3µM; SMN2 splice enh: inactive; ELG1 genotoxic: inactive; FLuc counter: inactive

How did COc1cc(/C=N\Nc2nc3ccccc3o2)cc(OC)c1OC do in these assays?
Rab9 prom act: inactive; NPC1 promoter act: inconclusive; ELG1 DNA repair: inconclusive; SMN2 splice enh: inactive; ELG1 genotoxic: inactive; FLuc counter: inconclusive

Results for O=C(CCCOc1ccccc1)Nc1ccc2c(c1)OCCO2 ?
Rab9 prom act: inactive; NPC1 promoter act: inactive; ELG1 DNA repair: inconclusive; ELG1 genotoxic: inconclusive; FLuc counter: 12µM

How did Cc1ccc2nc(-c3ccc(NC(=O)c4ccco4)cc3)[nH]c2c1 do in these assays?
Rab9 prom act: 3.5µM; NPC1 promoter act: 1.6µM; ELG1 DNA repair: inconclusive; SMN2 splice enh: 7.9µM; ELG1 genotoxic: 2.1µM; FLuc counter: 3µM

Results for COc1cccc(C(=O)Nc2ccccc2C(=O)OCc2cc(=O)n3nc(C)sc3n2)c1 ?
FLuc counter: inactive

What do the screens show for `CN(Cc1ccccc1Cl)C(=O)CNC(=O)C12CC3CC(CC(C3)C1)C2`?
ELG1 DNA repair: inactive; ELG1 genotoxic: inactive

Results for O=C(CN1CCN(Cc2ccccc2)CC1)Nc1ccc([N+](=O)[O-])cc1C(=O)Nc1ccccc1F ?
Rab9 prom act: inactive; NPC1 promoter act: inactive; ELG1 DNA repair: inconclusive; SMN2 splice enh: inactive; ELG1 genotoxic: inactive; FLuc counter: inactive

What do the screens show for `CCOC(=O)c1c(N)sc(C(O)(C(F)(F)F)C(F)(F)F)c1-c1ccccc1`?
Rab9 prom act: inactive; NPC1 promoter act: inactive; ELG1 DNA repair: inconclusive; SMN2 splice enh: inactive; ELG1 genotoxic: inactive; FLuc counter: inactive

Results for Cc1cc(/C=N/NC(=O)C(=O)NCc2ccccn2)c(C)n1-c1ccccc1 ?
Rab9 prom act: inactive; NPC1 promoter act: inactive; ELG1 DNA repair: inconclusive; SMN2 splice enh: inactive; ELG1 genotoxic: inconclusive; FLuc counter: 2.69µM

What do the screens show for `O=C1C(NS(=O)(=O)c2cccs2)=C(N2CCN(Cc3ccccc3)CC2)C(=O)c2ccccc21`?
Rab9 prom act: inactive; NPC1 promoter act: inactive; ELG1 DNA repair: 23µM; ELG1 genotoxic: inactive; FLuc counter: inactive

Results for O=C(O)CCC(=O)Nc1cccc(-c2nc3ccccc3o2)c1 ?
Rab9 prom act: inactive; NPC1 promoter act: inactive; ELG1 DNA repair: inactive; ELG1 genotoxic: inactive; FLuc counter: 11µM

What do the screens show for `CN(C)c1ccc(NC(=O)CN2CCN(CC(=O)Nc3ccc(Br)cc3)CC2)cc1`?
FLuc counter: inactive

What do the screens show for `Cc1ccc2nc(NC(=S)NC(=O)c3cccs3)sc2c1`?
Rab9 prom act: 1.1µM; NPC1 promoter act: 3.5µM; ELG1 DNA repair: inconclusive; SMN2 splice enh: inconclusive; ELG1 genotoxic: inconclusive; FLuc counter: 1.1µM

What do the screens show for `COc1cccc(-c2cc(C(=O)Nc3ccccc3SC)no2)c1`?
Rab9 prom act: inconclusive; NPC1 promoter act: inconclusive; ELG1 DNA repair: inconclusive; SMN2 splice enh: inactive; ELG1 genotoxic: inconclusive; FLuc counter: 7.57µM

How did CCOc1ccc(NC(=O)CC2C(=O)N(c3ccc(F)cc3)C(=O)N2Cc2ccc(OC)c(OC)c2)cc1 (stereo unspecified) do in these assays?
SMN2 splice enh: inactive; FLuc counter: inactive

Results for Cc1ccccc1C(=O)N1CCN(c2ccc(NC(=O)Cc3ccccc3)cc2)CC1 ?
Rab9 prom act: inactive; NPC1 promoter act: inactive; ELG1 DNA repair: 18.3µM; ELG1 genotoxic: inactive; FLuc counter: inactive

Results for COc1ccc(CC(=O)Nc2nc3ccccc3[nH]2)cc1 ?
Rab9 prom act: inactive; NPC1 promoter act: inactive; ELG1 DNA repair: inactive; ELG1 genotoxic: inactive; FLuc counter: inactive

How did CN(C)c1ccc(CNc2nc3ccccc3s2)cc1 do in these assays?
Rab9 prom act: 0.251µM; NPC1 promoter act: 0.1µM; ELG1 DNA repair: inconclusive; ELG1 genotoxic: 0.461µM; FLuc counter: 0.239µM

What do the screens show for `O=C(CN1C(=O)c2ccccc2S1(=O)=O)c1ccccc1`?
Rab9 prom act: inconclusive; NPC1 promoter act: inconclusive; ELG1 DNA repair: inactive; SMN2 splice enh: inactive; ELG1 genotoxic: inactive; FLuc counter: 0.6µM

How did CNc1ccc(/C=C/C(=O)c2ccc(C)cc2)cc1[N+](=O)[O-] do in these assays?
Rab9 prom act: inactive; NPC1 promoter act: inactive; ELG1 DNA repair: inconclusive; SMN2 splice enh: inactive; ELG1 genotoxic: inconclusive; FLuc counter: inconclusive

What do the screens show for `COCCN(CCOC)Cc1c(O)ccc2c1O/C(=C\c1ccco1)C2=O`?
Rab9 prom act: inactive; NPC1 promoter act: inactive; ELG1 DNA repair: inactive; ELG1 genotoxic: inactive; FLuc counter: inactive

What do the screens show for `O=C(c1ccccc1)c1cnc(Nc2ccccc2Cl)s1`?
Rab9 prom act: 1.26µM; NPC1 promoter act: 1µM; ELG1 DNA repair: inconclusive; SMN2 splice enh: 20µM; ELG1 genotoxic: inconclusive; FLuc counter: 1.9µM

Results for Nc1c(N)c2ccccc2oc1=O ?
Rab9 prom act: inactive; NPC1 promoter act: inactive; ELG1 DNA repair: inconclusive; SMN2 splice enh: inactive; ELG1 genotoxic: inactive; FLuc counter: inactive

Results for C/C(=N/NC(=O)c1ccoc1C)C12CC3CC(CC(C3)C1)C2 ?
Rab9 prom act: inactive; NPC1 promoter act: inactive; ELG1 DNA repair: inconclusive; SMN2 splice enh: inactive; ELG1 genotoxic: inconclusive; FLuc counter: inconclusive

How did COc1ccc(-c2cn3nc(N4CCC(C(=O)Nc5cc(Cl)ccc5OC)CC4)sc3n2)cc1 do in these assays?
FLuc counter: inactive

How did COc1cc(Cl)cc(CN2CCC(CCC(=O)NC3CC3)CC2)c1OC do in these assays?
Rab9 prom act: inactive; NPC1 promoter act: inactive; ELG1 DNA repair: inactive; ELG1 genotoxic: inactive; FLuc counter: inactive

Results for CC(C)C(=O)Nc1cccc(C(=O)Nc2nnc(C(F)(F)F)s2)c1 ?
SMN2 splice enh: inactive; FLuc counter: 17µM

Results for CCOC(=O)c1nnc2c(-c3ccc(OC)cc3)c(C)nn2c1N ?
SMN2 splice enh: inactive; FLuc counter: inconclusive
